About 2,100 (0.53%) of roughly 400,000 compounds were called active. Another 14% or so got no clear call; they are omitted. How the calls were made is not given here. This excerpt belongs to a sample that is enriched for actives.
target: Ataxin-2 (Homo sapiens) (UniProt Q99700); experiment: qHTS for Inhibitors of ATXN expression.; assay type: functional
Sequence (Q99700 whole entry): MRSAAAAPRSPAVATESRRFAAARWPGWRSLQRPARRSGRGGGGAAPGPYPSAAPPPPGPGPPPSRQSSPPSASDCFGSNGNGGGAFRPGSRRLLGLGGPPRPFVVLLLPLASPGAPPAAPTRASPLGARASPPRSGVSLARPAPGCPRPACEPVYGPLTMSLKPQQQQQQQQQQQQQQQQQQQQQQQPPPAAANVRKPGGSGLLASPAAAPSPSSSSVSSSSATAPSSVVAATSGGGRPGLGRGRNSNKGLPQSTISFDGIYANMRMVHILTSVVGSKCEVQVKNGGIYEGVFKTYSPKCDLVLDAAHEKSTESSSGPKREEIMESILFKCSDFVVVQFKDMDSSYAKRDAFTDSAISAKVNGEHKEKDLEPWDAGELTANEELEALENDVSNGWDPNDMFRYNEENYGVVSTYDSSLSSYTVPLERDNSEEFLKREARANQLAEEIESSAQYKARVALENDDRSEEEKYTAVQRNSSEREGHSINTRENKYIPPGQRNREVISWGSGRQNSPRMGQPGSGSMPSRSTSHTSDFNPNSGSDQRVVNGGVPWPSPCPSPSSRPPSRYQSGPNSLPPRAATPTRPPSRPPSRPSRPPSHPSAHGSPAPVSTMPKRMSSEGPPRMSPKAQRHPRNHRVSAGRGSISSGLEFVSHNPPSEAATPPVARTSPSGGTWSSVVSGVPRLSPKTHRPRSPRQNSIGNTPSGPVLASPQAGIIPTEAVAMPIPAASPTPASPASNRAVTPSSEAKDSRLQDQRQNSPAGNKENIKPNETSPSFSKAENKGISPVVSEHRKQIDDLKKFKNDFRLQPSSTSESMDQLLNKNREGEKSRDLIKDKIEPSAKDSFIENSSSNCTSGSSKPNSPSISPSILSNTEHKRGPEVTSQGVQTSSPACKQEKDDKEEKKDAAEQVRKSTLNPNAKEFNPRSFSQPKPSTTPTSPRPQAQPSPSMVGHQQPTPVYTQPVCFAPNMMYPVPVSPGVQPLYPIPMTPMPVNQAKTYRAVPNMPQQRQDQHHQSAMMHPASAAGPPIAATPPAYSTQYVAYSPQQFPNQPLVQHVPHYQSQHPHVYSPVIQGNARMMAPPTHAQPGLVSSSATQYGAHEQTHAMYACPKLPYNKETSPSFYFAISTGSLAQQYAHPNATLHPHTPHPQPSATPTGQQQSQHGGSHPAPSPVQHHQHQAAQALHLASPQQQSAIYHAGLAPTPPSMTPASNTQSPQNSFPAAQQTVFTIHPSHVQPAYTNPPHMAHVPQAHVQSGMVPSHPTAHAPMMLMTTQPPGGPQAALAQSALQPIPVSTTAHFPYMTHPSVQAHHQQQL

Structure (SMILES)	Potency
Cc1cc(-n2cnc(-c3cn(C)nc3C)n2)no1	inactive
Cc1cc(=O)oc2c(CN3CC(C)OC(C)C3)c(O)c(Cl)cc12 (centres undefined)	inactive
Cc1cc(F)ccc1NC(=O)c1sc2nc(-c3cccs3)ccc2c1N	inactive
COc1ccc(NC(=O)N(C)[C@H]2C[C@H]3c4[nH]c5ccc(-c6cccc(C)c6)cc5c4CCN3C[C@H]2[C@H](C)O)cc1	39.8 µM (active)
COCCCn1c(=N)c(C(=O)NC2CCCC2)cc2c(=O)n3ccccc3nc21	inactive
COc1cc2c(cc1OC)C1=C(C#N)CC/C(=N\S(=O)(=O)c3ccccc3)N1CC2	inactive
Cc1nc2ccc(S(=O)(=O)Nc3ccc(-c4nc5cccnc5s4)cc3)cc2s1	inactive
Cc1ccc(C(=O)c2no[n+]([O-])c2C(=O)c2ccc(C)cc2)cc1	31.6 µM (active)
Cc1cccc(NS(=O)(=O)c2ccc(C)c(C(=O)NC3CCN(Cc4ccccc4)CC3)c2)c1	inactive
CCc1cc(=O)oc2c(C)c3c(cc12)CN(CCc1ccccc1)CO3	inactive
CC(NNC(=S)N1CCCCCC1)c1ccc2ccccc2n1 (centres undefined)	12.6 µM (active)
COc1ccc(Cc2c(-c3ccc(OC)c(OC)c3)nc3c(C)cc(Br)cn23)c(C)c1	20 µM (active)
COc1cc(NS(=O)(=O)c2ccc(N/C=C\C(=O)c3ccc(F)cc3)cc2)nc(OC)n1	inactive
O=C(/C=C/c1cccc([N+](=O)[O-])c1)n1cnc2ccccc21	20 µM (active)
Cc1ccc(C)c(NC(=O)c2ccc3c(=O)n4c(nc3c2)CCC4)c1	inactive
COC(=O)CCS(=O)(=O)c1nc(-c2ccccc2)cc(C(F)(F)F)n1	39.8 µM (active)
CC(=O)c1ccc2c(c1)c(C#N)c1ccccc1[n+]2[O-]	inactive
COc1ccc(-n2nc(C)c3onc(C)c3c2=O)cc1	inactive
COCCNc1oc(/C=C/c2cccs2)nc1S(=O)(=O)c1ccccc1	inactive
Cc1cc(C(=O)N/N=C/c2cn(C)nc2C)c2ccccc2n1	inactive
COc1ccc(C(=O)CCN2CCc3cc(OC)c(OC)cc3C2)cc1	26.7 µM (active)
CCOC(=O)N1CCN(c2nc(-c3ccccc3)c3ccccc3n2)CC1	inactive

Structure (SMILES)	Potency
Cc1cc(=O)oc2cc(O[C@@H]3O[C@H](CO)[C@H](O)[C@H](O)[C@H]3O)ccc12	inactive
CCn1nc([N+](=O)[O-])c(C(C#N)c2nc3cc(C(F)(F)F)ccc3s2)c(Cl)c1=O (centres undefined)	28.2 µM (active)
C(=N\Nc1nc(-c2cccnc2)nc2ccccc12)/c1ccccc1	inactive
N#Cc1sc2nc(-c3cccs3)cc(-c3ccc(Cl)cc3)c2c1N	inactive
CCOC(=O)C1CCN(C(=O)Cn2c(=O)c3cccn3c3cccnc32)CC1	inactive
CCOC(=O)c1sc(NC(=O)c2nc3nc(C)cc(C(F)F)n3n2)c(C(=O)OC)c1C	inactive
COc1cc2ccc(=O)oc2c(O)c1OCC=C(C)C	inactive
COc1ccccc1NCC(=O)N/N=C/c1sccc1C	inactive
Cc1ccc(NC(=O)CSCC(=O)OCc2cc(=O)oc3cc(O)ccc23)c(C)c1	inactive
CCCn1c(CNC(=O)c2cccs2)nc2ccccc21	inactive
CN(C)CCOC1(Cc2ccc(F)cc2)CCC(C(C)(C)C)CC1 (centres undefined)	21.2 µM (active)
C=CCn1cc(/C=C/c2cc[n+](C)cc2)c2ccccc21	inactive
CC(C)(C)[S+]([O-])N1Cc2cc(C(=O)NCc3ccc(Oc4ccccc4)cc3)nc(-c3cccc(-c4cc5ccccc5o4)c3)c2[C@@H]1CCO (some centres undefined)	39.8 µM (active)
Cc1ccc2c(Cl)cc(Cl)c(OCC(=O)O)c2n1	inactive
CCOC(=O)c1c(NC(=O)c2ccco2)n(C2CCCCC2)c2nc3ccccc3nc12	inactive
COc1ccc([N+](=O)[O-])c(OC)c1C(=O)NC(=O)Nc1c(F)cc(F)cc1F	inactive
CN(C)c1ccc(/C=C/c2cccc[n+]2[O-])cc1	inactive
CCCCc1c(-c2cccc(F)c2)ncn1CCc1ccccc1OC	39.8 µM (active)
CC(C)CC1C(=O)N(Cc2cn(Cc3ccco3)nn2)CCS(=O)(=O)N1Cc1ccc(-c2ccc(F)nc2)cc1 (centres undefined)	25.1 µM (active)
Cc1cccc(N2C(=O)c3cccc4c(N(C)CCO)ccc(c34)C2=O)c1	inactive
O=C(Oc1c(-c2ccccc2Cl)oc2ccccc2c1=O)c1ccc(Cl)cc1	inactive
COc1cc(C(=O)Nc2ccc(Br)cc2C(=O)c2cc(OC)c(OC)c(OC)c2)cc(OC)c1OC	inactive

Structure (SMILES)	Potency
CC(CNC(=O)c1cc(COc2ccc3ncccc3c2)on1)c1ccccc1 (centres undefined)	44.7 µM (active)
Cc1cc(Br)ccc1SCC(=O)OCC(O)=C(C#N)c1nc2ccccc2[nH]1	39.8 µM (active)
CC(O)CNCCCCOc1ccc(OCc2ccccc2)cc1 (centres undefined)	inactive
CC1CC(NC(=O)c2cc3c(=O)n4ccccc4nc3n2C)CC(C)(C)C1 (centres undefined)	inactive
O=C(NN=Cc1cc([N+](=O)[O-])ccc1O)c1cccc2ccccc12	33.6 µM (active)
COc1ccc(CN2C(=O)c3cccnc3C2=O)cc1S(=O)(=O)NCc1ccc(C)o1	inactive
Clc1ccc2c(SCC3CO3)c3ccccc3nc2c1 (centres undefined)	23.8 µM (active)
CCc1cnc2c(c1SC(C(C)=O)C(=O)N(C)C)c(=O)n(C)c(=O)n2C (centres undefined)	39.8 µM (active)
COc1ccc(-c2cc(C(=O)Nc3ccc(C(N)=O)cc3)c3ccccc3n2)cc1OC	inactive
COCCNc1nc2c(-c3cccc(C(F)(F)F)c3)nnn2c2ccccc12	inactive
NC(=O)c1cccc2cc3ccccc3cc12	inactive
COc1ccc(C2=NN3C(C2)c2ccccc2OC3c2cccs2)cc1 (centres undefined)	inactive
Cc1cc(C)cc(CC2CC(=O)N(c3cc(C)ccc3C)C2=O)c1 (centres undefined)	inactive
CCN1C=C(C(=O)OC)C(c2cccc(C)c2)C(C(=O)OC)=C1	inactive
CCCCCCCNC(=O)C1(CC2CC(c3ccc(Cl)cc3)=NO2)CCNCC1 (centres undefined)	25.1 µM (active)
Cc1cc(C)c2cc(C#N)c(SCC(=O)Nc3cc(C)on3)nc2c1	inactive
O=[N+]([O-])c1ccc(S(=O)(=O)c2ccccc2)nc1	5.62 µM (active)
CCOc1ccc(C(=O)Oc2cc(C)nc(O)c2[N+](=O)[O-])cc1OCC	inactive
O=C1C=CC(=O)C(CNc2ccc(C(=O)OCc3ccccc3)cc2)=C1	23.8 µM (active)
O=C(COC(=O)c1cc(O)nc2ccccc12)NCc1ccc(Cl)cc1	inactive
